Experimental data from the supplement of paper PMC11732987, “Enantioselective OTUD7B fragment discovery through chemoproteomics screening and high-throughput optimisation” (Communications Chemistry, 2025).

Key:
Experiment in all cases: log2 ratio of Biotin-Ahx-Ub-VS probe labelling (fragment/DMSO); higher = less target engagement (more negative = stronger competition), active = hit call of the paper (q ≤ 0.05, log2 ratio ≤ -1)
Details in all cases: compound concentration: 200 uM; treatment time: 3 h
USP34 = USP34 (UniProt Q70CQ2)
Sequence of USP34 (Q70CQ2 whole entry, the tested form may be a part): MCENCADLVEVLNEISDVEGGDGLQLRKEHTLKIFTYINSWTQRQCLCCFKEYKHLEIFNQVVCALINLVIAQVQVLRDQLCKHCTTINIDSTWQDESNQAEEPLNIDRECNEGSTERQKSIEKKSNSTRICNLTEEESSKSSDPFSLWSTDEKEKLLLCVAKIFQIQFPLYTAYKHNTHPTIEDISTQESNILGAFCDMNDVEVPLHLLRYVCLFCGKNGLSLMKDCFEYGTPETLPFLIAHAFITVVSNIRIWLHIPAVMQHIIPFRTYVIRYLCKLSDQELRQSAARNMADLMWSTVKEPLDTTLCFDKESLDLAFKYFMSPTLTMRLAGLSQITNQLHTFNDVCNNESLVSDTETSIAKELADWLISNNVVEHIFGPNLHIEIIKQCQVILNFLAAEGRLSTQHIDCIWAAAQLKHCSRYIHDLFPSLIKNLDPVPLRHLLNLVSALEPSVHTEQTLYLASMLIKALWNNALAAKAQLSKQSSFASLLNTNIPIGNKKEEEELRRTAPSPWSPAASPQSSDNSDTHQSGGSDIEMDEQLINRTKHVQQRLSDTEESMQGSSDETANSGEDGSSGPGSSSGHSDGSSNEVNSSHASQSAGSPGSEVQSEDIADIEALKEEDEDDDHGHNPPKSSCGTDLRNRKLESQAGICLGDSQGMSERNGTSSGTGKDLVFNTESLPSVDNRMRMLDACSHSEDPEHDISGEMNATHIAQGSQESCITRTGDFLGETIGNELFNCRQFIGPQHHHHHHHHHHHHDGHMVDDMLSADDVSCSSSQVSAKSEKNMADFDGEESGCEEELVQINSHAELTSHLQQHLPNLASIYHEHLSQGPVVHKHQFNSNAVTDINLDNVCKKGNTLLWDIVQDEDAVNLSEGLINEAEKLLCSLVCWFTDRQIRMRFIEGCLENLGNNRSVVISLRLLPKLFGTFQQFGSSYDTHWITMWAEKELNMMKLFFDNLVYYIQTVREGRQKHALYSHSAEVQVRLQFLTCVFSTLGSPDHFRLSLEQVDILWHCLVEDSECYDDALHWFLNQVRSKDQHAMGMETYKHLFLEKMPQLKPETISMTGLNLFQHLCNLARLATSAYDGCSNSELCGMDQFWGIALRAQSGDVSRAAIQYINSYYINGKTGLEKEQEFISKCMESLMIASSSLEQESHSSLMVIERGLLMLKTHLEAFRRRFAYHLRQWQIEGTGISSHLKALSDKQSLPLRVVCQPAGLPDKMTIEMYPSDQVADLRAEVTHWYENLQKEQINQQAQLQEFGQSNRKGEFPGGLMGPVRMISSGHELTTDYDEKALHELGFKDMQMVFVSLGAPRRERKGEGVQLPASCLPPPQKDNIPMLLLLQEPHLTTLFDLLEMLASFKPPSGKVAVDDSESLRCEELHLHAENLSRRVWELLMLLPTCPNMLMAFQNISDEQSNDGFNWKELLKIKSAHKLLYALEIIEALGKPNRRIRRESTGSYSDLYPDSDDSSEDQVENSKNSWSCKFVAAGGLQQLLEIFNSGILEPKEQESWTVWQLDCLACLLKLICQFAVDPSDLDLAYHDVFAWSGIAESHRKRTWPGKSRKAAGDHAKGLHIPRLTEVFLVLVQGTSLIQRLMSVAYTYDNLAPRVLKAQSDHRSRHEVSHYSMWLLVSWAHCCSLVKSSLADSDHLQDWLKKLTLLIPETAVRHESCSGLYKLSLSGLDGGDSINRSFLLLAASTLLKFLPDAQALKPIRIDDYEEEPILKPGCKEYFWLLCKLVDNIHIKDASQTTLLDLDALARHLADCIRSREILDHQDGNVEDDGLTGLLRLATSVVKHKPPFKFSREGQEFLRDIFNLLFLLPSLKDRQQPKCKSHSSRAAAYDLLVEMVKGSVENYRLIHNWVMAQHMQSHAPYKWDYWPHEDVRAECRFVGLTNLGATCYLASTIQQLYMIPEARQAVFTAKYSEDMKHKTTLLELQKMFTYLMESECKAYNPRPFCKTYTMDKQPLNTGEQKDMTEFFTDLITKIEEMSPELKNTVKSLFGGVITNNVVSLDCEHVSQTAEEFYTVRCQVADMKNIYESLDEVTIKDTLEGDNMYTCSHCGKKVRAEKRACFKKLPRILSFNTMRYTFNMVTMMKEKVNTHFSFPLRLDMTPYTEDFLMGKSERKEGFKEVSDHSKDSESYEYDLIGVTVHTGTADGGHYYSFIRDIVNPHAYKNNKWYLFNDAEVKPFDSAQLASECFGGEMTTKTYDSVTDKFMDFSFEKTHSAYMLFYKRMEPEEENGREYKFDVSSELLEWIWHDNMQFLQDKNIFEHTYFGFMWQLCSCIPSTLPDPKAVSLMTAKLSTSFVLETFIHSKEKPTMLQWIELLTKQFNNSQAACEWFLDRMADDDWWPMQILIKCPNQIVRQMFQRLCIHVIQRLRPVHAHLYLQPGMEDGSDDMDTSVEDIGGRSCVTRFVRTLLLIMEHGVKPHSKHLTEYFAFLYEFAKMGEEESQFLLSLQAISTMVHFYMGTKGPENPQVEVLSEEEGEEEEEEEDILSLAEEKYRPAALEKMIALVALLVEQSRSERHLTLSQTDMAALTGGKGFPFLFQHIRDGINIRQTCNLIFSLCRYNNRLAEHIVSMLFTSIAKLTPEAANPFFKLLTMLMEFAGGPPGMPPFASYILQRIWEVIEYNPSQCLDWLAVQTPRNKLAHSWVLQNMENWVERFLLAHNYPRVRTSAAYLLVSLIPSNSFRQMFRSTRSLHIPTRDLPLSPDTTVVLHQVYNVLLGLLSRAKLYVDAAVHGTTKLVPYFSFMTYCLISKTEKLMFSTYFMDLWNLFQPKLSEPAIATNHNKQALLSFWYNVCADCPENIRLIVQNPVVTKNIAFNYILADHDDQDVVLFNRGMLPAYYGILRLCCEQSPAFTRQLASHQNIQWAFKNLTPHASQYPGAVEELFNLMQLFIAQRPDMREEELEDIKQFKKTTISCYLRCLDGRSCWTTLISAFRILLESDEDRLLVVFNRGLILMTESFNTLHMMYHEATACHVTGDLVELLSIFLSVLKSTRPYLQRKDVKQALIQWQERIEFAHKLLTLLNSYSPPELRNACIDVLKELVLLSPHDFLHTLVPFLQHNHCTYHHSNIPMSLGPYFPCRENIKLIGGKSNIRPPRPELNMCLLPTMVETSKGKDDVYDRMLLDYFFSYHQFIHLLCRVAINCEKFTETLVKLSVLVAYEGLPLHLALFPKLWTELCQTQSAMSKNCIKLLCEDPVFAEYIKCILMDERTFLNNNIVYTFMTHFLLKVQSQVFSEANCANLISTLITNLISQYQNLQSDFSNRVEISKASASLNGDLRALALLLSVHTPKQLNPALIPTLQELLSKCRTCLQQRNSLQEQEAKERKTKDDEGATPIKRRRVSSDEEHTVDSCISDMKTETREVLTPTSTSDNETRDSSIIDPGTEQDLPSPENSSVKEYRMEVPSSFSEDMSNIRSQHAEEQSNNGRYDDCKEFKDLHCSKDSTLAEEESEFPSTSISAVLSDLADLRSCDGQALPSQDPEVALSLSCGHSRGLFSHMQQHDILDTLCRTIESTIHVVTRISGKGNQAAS
Method in brief: (§1)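 Labelled DUBs from HEK293T lysate were NeutrAvidin-enriched, digested with LysC and trypsin, and run by diaPASEF LC-MS/MS. Before that, each 495 µg sample in Tris/CHAPS/IGEPAL buffer with protease inhibitors was treated in triplicate with fragment at 200 µM or vehicle for 3 h, then with Biotin-Ahx-Ub-VS at 0.5 µM final for 1 h. Values are average log2 ratios of fragment over vehicle by unpaired t-test, based on global-median-normalised Spectronaut label-free quantities from proteins with ≥2 unique peptides.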

USP36 = target: T1, USP36 (UniProt Q9P275)
T1 sequence (whole entry): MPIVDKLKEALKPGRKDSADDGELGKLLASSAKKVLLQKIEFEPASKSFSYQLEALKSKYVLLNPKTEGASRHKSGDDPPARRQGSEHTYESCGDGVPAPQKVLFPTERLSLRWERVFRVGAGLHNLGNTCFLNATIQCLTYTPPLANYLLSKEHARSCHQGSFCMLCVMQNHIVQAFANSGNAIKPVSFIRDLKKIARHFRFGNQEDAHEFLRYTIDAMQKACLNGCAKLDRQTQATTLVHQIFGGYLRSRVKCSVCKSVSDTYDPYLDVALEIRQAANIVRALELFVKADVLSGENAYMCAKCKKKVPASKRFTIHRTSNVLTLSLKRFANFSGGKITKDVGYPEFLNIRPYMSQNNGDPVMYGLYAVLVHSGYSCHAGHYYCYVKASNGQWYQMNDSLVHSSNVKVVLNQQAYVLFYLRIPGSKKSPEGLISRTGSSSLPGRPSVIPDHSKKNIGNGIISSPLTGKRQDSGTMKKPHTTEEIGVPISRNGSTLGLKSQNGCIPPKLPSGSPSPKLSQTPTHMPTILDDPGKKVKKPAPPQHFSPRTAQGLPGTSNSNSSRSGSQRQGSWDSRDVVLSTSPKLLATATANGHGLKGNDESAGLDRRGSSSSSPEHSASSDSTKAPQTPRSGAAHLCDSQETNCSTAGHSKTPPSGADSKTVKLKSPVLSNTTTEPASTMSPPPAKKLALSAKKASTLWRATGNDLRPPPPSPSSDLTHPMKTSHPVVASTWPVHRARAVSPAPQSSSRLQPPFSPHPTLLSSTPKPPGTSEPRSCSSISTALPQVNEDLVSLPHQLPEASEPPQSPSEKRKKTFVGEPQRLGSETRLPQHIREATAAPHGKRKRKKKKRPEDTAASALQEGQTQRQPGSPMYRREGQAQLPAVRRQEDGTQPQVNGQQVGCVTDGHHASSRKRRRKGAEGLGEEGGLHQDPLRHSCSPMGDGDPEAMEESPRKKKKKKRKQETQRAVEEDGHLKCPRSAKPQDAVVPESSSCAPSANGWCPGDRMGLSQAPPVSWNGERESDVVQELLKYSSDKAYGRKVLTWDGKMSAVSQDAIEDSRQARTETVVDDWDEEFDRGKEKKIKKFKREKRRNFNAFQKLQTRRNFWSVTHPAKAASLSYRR
Method in brief: as §1

USP38 = target: T2, USP38 (UniProt Q8NB14)
T2 sequence (whole entry): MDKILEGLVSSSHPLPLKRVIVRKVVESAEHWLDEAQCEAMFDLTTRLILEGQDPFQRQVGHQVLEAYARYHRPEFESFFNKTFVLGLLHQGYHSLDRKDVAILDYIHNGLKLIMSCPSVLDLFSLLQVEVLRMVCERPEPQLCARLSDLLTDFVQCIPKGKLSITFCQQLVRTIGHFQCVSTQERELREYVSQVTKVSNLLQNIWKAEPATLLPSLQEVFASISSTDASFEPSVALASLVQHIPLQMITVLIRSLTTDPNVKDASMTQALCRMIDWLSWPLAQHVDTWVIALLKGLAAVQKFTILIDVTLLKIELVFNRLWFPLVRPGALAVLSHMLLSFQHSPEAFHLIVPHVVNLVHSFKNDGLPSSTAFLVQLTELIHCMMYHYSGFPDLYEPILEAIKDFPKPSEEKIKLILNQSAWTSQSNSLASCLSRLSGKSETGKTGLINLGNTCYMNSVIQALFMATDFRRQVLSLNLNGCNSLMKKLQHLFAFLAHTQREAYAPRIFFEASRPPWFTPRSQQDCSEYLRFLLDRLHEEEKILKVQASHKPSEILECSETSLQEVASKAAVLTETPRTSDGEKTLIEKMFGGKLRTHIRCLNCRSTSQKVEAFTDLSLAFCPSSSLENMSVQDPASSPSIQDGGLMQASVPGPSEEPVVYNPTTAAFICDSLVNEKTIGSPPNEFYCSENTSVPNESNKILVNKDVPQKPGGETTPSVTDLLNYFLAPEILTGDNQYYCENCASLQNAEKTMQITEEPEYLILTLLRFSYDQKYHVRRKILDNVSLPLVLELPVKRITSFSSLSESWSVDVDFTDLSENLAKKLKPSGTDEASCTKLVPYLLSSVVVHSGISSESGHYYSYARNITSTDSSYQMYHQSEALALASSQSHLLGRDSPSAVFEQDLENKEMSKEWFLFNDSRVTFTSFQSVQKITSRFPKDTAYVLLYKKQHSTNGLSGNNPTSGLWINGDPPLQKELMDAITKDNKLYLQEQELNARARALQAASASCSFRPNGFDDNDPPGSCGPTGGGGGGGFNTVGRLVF
Method in brief: as §1

USP39 = target: T3, USP39 (UniProt Q53GS9)
T3 sequence (whole entry): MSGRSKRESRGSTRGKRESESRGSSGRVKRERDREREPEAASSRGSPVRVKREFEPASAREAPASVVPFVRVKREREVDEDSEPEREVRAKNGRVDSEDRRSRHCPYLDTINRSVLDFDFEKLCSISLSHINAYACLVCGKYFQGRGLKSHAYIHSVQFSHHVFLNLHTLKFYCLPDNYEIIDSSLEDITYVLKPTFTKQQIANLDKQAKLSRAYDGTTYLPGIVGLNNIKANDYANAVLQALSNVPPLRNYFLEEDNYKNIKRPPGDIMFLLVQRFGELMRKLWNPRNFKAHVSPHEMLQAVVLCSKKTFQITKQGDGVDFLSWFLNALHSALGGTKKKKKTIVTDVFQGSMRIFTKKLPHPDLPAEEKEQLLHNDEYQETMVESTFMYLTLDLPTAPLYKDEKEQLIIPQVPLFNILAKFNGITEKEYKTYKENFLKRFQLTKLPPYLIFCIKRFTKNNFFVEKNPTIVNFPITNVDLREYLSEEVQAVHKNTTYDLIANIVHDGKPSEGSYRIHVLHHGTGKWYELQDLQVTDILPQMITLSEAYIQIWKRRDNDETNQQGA
Method in brief: as §1

USP4 = target: T4, USP4 (UniProt Q13107)
T4 sequence (whole entry): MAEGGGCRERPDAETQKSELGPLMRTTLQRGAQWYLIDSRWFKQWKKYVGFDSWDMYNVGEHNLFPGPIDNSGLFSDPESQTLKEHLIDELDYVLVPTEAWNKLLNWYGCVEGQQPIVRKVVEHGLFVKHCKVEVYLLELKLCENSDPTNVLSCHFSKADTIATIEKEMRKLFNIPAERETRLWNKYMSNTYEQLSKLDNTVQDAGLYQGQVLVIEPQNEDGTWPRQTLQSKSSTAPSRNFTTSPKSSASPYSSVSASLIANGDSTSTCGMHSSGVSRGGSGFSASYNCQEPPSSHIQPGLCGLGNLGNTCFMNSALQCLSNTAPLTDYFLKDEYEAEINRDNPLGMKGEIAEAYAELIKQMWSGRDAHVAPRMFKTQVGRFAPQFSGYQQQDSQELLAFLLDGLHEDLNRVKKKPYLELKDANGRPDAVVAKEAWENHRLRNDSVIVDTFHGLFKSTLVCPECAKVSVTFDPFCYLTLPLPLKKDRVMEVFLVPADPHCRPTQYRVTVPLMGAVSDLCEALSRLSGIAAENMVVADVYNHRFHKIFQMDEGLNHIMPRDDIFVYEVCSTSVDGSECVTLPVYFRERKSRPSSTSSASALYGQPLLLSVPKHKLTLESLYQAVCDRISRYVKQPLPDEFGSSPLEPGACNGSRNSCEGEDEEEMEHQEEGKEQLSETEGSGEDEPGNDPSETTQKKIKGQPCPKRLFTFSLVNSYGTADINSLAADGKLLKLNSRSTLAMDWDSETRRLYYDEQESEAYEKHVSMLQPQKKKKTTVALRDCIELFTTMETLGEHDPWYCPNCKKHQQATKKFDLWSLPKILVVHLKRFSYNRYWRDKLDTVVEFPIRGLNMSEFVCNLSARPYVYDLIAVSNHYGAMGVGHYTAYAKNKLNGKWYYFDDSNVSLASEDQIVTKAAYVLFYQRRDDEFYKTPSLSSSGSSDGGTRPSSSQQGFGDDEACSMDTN
Method in brief: as §1

Measured: log2 ratio of Biotin-Ahx-Ub-VS probe labelling

O=C(CCl)N1CC2(CCOCC2)C1
inactive: USP34 -0.0656 | USP36 -0.243 | USP38 0.103 | USP39 0.364 | USP4 -0.0394
